# Experimental data reported in PubChem BioAssay (NCATS).
# Inconclusive results are not listed. Where a call stands in place of a potency, no number is given. The source made the active and inactive calls. Calls come from the whole dose curve; as a rule, active = well fitted inhibition curve with a large enough effect; inconclusive = small, poorly fitted or top-dose-only effect; inactive = flat fitted curve, though single readings scatter. Peptide text beside a SMILES is read from it.
# Tests used:
# Test in all cases: qHTS profiling for inhibitors of Plasmodium falciparum proliferation (AID 504749); note: nearly all actives have a fitted effect of over 60% in size
# Details in all cases: P. falciparum in erythrocytes, SYBR Green DNA, 72 h; series mostly up to 28.7 µM
# AA1029 = system: AA1029
# Method in brief: (§1)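 Readout was DNA-dye fluorescence from lysed cultures, ex 485/em 535 nm. Parasitized red cells had grown 72 h with compound; data scaled between 0.29 uM artemisinin and DMSO wells and corrected using vehicle-only plates.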
# AS120 = system: AS120
# Method in brief: as §1
# ATS189 = system: ATS189
# Method in brief: as §1
# ATS95 = system: ATS95
# Method in brief: as §1
# C2A = system: C2A
# Method in brief: as §1
# CP185 = system: CP185
# Method in brief: as §1
# CP191 = system: CP191
# Method in brief: as §1
# CP192 = system: CP192
# Method in brief: as §1
# CP194 = system: CP194
# Method in brief: as §1
# CP201 = system: CP201
# Method in brief: as §1
# CP203 = system: CP203
# Method in brief: as §1
# CP211 = system: CP211
# Method in brief: as §1
# CP215 = system: CP215
# Method in brief: as §1
# CP217 = system: CP217
# Method in brief: as §1
# CP237 = system: CP237
# Method in brief: as §1
# CP238 = system: CP238
# Method in brief: as §1
# CP247 = system: CP247
# Method in brief: as §1
# CP250 = system: CP250
# Method in brief: as §1
# CP252 = system: CP252
# Method in brief: as §1
# CP256 = system: CP256
# Method in brief: as §1
# Potency is the fitted concentration of half-maximal effect.
SMILES,Potency (AA1029),Potency (AS120),Potency (ATS189),Potency (ATS95),Potency (C2A),Potency (CP185),Potency (CP191),Potency (CP192),Potency (CP194),Potency (CP201),Potency (CP203),Potency (CP211),Potency (CP215),Potency (CP217),Potency (CP237),Potency (CP238),Potency (CP247),Potency (CP250),Potency (CP252),Potency (CP256)
Oc1cc(O)c2c(c1)OC(c1ccc(O)c(O)c1)C(O)C2 (stereo unspecified),inactive,inactive,inactive,inactive,inactive,inactive,inactive,inactive,inactive,inactive,inactive,inactive,inactive,inactive,inactive,inactive,inactive,inactive,inactive,inactive
CC[N+](C)(C)Cc1ccccc1Br,inactive,inactive,inactive,inactive,inactive,inactive,inactive,inactive,inactive,inactive,inactive,inactive,inactive,inactive,inactive,inactive,inactive,inactive,inactive,inactive
CC1(C)C(C=C(Cl)Cl)C1C(=O)OCc1cccc(Oc2ccccc2)c1 (stereo unspecified),inactive,inactive,inactive,inactive,inactive,inactive,inactive,inactive,inactive,inactive,inactive,inactive,inactive,inactive,inactive,inactive,inactive,inactive,inactive,inactive
CC(O)CO (stereo unspecified),inactive,inactive,inactive,inactive,inactive,inactive,inactive,inactive,inactive,inactive,inactive,inactive,inactive,inactive,inactive,inactive,inactive,inactive,inactive,inactive
CCOC(C)=O,inactive,inactive,inactive,inactive,inactive,inactive,inactive,inactive,inactive,inactive,,inactive,inactive,inactive,inactive,inactive,inactive,inactive,inactive,inactive
COCC(=O)Nc1cc(Sc2ccccc2)ccc1N=C(NC(=O)OC)NC(=O)OC,inactive,inactive,inactive,inactive,inactive,inactive,inactive,inactive,inactive,inactive,inactive,inactive,inactive,inactive,inactive,inactive,inactive,inactive,inactive,inactive
CC1=C(/C=C/C(C)=C/C=C/C(C)=C/C=C/C=C(C)/C=C/C=C(C)/C=C/C2=C(C)C(=O)CCC2(C)C)C(C)(C)CCC1=O,inactive,inactive,inactive,inactive,inactive,inactive,inactive,inactive,inactive,inactive,inactive,inactive,inactive,inactive,inactive,inactive,inactive,inactive,inactive,
C[C@@H]1CCC2[C@@H](C)[C@@H](O)O[C@@H]3O[C@@]4(C)CC[C@@H]1[C@@]23OO4 (stereo partly specified),2.2 nM (active),1.6 nM (active),2.2 nM (active),2.2 nM (active),2.2 nM (active),2.5 nM (active),3.2 nM (active),4.3 nM (active),6 nM (active),10.7 nM (active),,5.4 nM (active),4.8 nM (active),2.8 nM (active),1.6 nM (active),2.2 nM (active),3.2 nM (active),2.8 nM (active),2.5 nM (active),2.2 nM (active)
CC(C)(C)C(=O)OCOC(=O)[C@@H]1N2C(=O)[C@@H](N=CN3CCCCCC3)[C@H]2SC1(C)C,inactive,inactive,inactive,inactive,inactive,inactive,inactive,inactive,inactive,inactive,inactive,inactive,inactive,inactive,inactive,inactive,inactive,inactive,inactive,inactive
CC(=O)N[C@@H](CC(=O)O)C(=O)N[C@@H](CCC(=O)O)C(=O)O (Ac-Asp-Glu-OH),inactive,inactive,inactive,inactive,inactive,inactive,inactive,inactive,inactive,inactive,,inactive,inactive,inactive,inactive,inactive,inactive,inactive,inactive,inactive
CCCCC/C=C\C/C=C\CCCCCCCC(=O)O,inactive,inactive,inactive,inactive,inactive,inactive,inactive,inactive,inactive,inactive,inactive,inactive,inactive,inactive,inactive,inactive,inactive,inactive,inactive,inactive
COc1ccc2c3c1O[C@H]1C[C@@H](O)C=C[C@@]31CCN(C)C2,inactive,inactive,inactive,inactive,inactive,inactive,inactive,inactive,inactive,inactive,inactive,inactive,inactive,inactive,inactive,inactive,inactive,inactive,inactive,inactive
